These results are taken from PubChem BioAssay (Tox21).

Values without a mark were called inactive. Records with an inconclusive call do not appear. Activity calls are given as the source filed them. Unless noted, calls follow the shape of the dose curve; as a rule, active = well fitted curve in the direction sought with a large enough effect in the repeat runs; inconclusive = weak or mixed curves; inactive = no such curve, though single readings can be large; an effect the other way counts as inactive or inconclusive.

Assay [1] deals with Progesterone receptor (Homo sapiens) (UniProt P06401). As to the kind of experiment: qHTS assay to identify small molecule agonists of the progesterone receptor (PR) signaling pathway (AID 1346784; calls by dose curve; also: % is scaled to controls: 0 for no effect and ±100 for the full control effect; nearly all actives have a fitted effect of over 30% in size). A digest of the protocol:
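Compounds were tested for PR agonism in HEK 293T cells bearing a beta-lactamase gene under UAS control. Treatment lasted 16 hr at 37C; signal came from fluorescence of a FRET substrate.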
For orientation: qHTS replaces the single test concentration by a dilution series.

The nature of assay [2]: qHTS assay to identify small molecule antagonists of the TGF-beta/Smad signaling pathway - cell viability counter screen (AID 1346824). Also: % is scaled to controls: 0 for no effect and ±100 for the full control effect; nearly all actives have a fitted effect of over 50% in size. In a few lines:
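SBE-bla HEK 293T cells were plated overnight at 37 C, then given compounds in DMSO plus TGF-beta1 (added as 0.25 ng/mL solution) for 5 hr. After the bla read, CellTiter-Glo was added to the same wells and luminescence read after 30 min at room temperature.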

Assay [3] is described as follows: qHTS assay to identify small molecule agonists of the TGF-beta/Smad signaling pathway - cell viability counter screen (AID 1346829). Also: top concentration of the series differs between compounds; % is scaled to controls: 0 for no effect and ±100 for the full control effect; nearly all actives have a fitted effect of over 45% in size. A digest of the protocol:
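In parallel with the Smad reporter read, viability of HEK 293T cells stably carrying SBE-bla is quantified by ATP luminescence following 5 hr compound treatment.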

Assay [4] can be described thus: qHTS assay to identify small molecule agonists of the TGF-beta/Smad signaling pathway (AID 1346859; active = well fitted activation curve with a large enough effect in the signal ratio in the repeat runs, not every such curve was filed as active; the % refers to the signal ratio; also: series mostly up to about 77 µM; % is scaled to controls: 0 for no effect and ±100 for the full control effect). A digest of the protocol:
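Each well held 4,000 SBE-bla HEK 293T cells incubated overnight before compound addition; 5 hr later the cleavable FRET substrate went on for 2 hr at room temperature, and fluorescence was read at two emissions.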

Assay [5] is described as follows: Human pregnane X receptor (PXR) small molecule agonists, qHTS cell viability counter screen (AID 1346977). Also: nearly all actives have a fitted effect of over 50% in size. Also: potency is read from the fitted curve at half-maximal effect. A digest of the protocol:
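Tox21 qHTS format; PXR-Luc HepG2, 2,000/well, charcoal-stripped FBS 5%. Cpd exposure 24hr. Read: CellTiter-Fluor fluorescence, multiplexed with luciferase.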

The nature of assay [6]: Caspase-3/7 induction in HepG2 cells by small molecules, qHTS assay (AID 1346978). Also: % is scaled to controls: 0 for no effect and ±100 for the full control effect; nearly all actives have a fitted effect of over 15% in size. In a few lines:
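Wild-type HepG2 cells (2,000/well) were settled 5 h at 37 C, 5% CO2, then exposed to compounds in DMSO for 17 h. Caspase-3/7 activity was read by luminescence 30 min after adding Caspase-Glo 3/7 reagent at room temperature.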

The nature of assay [7]: Caspase-3/7 induction in CHO-K1 cells by small molecules, qHTS cell viability counter screen (AID 1346979). Also: potency is read from the fitted curve at half-maximal effect; nearly all actives have a fitted effect of over 35% in size. A digest of the protocol: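 CellTiter-Fluor viability check, qHTS format: wild-type CHO-K1, 16hr compound treatment, 1hr reagent incubation, fluorescence read.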
A short description of assay [8]: Caspase-3/7 induction in CHO-K1 cells by small molecules, qHTS assay (AID 1346980). Also: % is scaled to controls: 0 for no effect and ±100 for the full control effect; nearly all actives have a fitted effect of over 15% in size. A digest of the protocol: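 Wild-type cells were seeded at 1,500 per well and settled 5 hr at 37 C, 5% CO2, then exposed to DMSO-dissolved compounds for 17 hr. Caspase-Glo 3/7 reagent was added, and luminescence was read after 30min at room temperature.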
The target in assay [9] is Nuclear receptor subfamily 1 group I member 2 (Rattus norvegicus) (UniProt Q9R1A7). As to the kind of experiment: Rat pregnane X receptor (rPXR) activation by small molecules, qHTS assay (AID 1346983). Also: % is scaled to controls: 0 for no effect and ±100 for the full control effect; nearly all actives have a fitted effect of over 20% in size. Particulars: rPXR luciferase reporter cells, One-Glo luminescence, 24 h; max activation: stronger effect = higher value. In a few lines:
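Cell-based rPXR luciferase reporter assay, 2,000 cells per well, rested 5hr at 37 C before compound addition in DMSO, then 24 hr at 37 C. One-Glo reagent was added and luminescence read after 30 min at room temperature.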

For assay [10], the target named is Nuclear receptor subfamily 1 group I member 2 (Homo sapiens) (UniProt O75469). As to the kind of experiment: Human pregnane X receptor (PXR) activation by small molecules, qHTS assay (AID 1346985). Also: nearly all actives have a fitted effect of over 40% in size. Also: potency is read from the fitted curve at half-maximal effect. As to activation: % is scaled to controls: 0 for no effect and ±100 for the full control effect. A digest of the protocol:
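DPX-2 cells (HepG2 co-transfected with a PXR response element and a CYP3A4-promoter luciferase construct) were seeded at 2,000 per well, rested 5 hr at 37C, then exposed to DMSO-dissolved compounds for 24 hr. Activation was read as luciferase luminescence.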

A short description of assay [11]: qHTS assay to identify small molecule agonists of the progesterone receptor (PR) signaling pathway - cell viability counter screen (AID 1346799; calls by dose curve; also: % is scaled to controls: 0 for no effect and ±100 for the full control effect; nearly all actives have a fitted effect of over 45% in size). A digest of the protocol: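 Here, 3,000 PR-UAS-bla HEK293T cells per well were treated with compounds for 16 hr after a 6 hr preincubation at 37C and 5% CO2; cell viability is the CellTiter-Glo luminescence signal.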

The target in assay [12] is Thyrotropin-releasing hormone receptor (Homo sapiens) (UniProt P34981). As to the kind of experiment: qHTS assay to identify small molecule antagonists of the thyrotropin-releasing hormone receptor (TRHR) signaling pathway (AID 1346877; active = well fitted inhibition curve with a large enough effect in the repeat runs, not every such curve was filed as active; also: series mostly up to about 51 µM; % is scaled to controls: 0 for no effect and ±100 for the full control effect). In a few lines: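 TRHR-expressing HEK293 cells loaded with calcium dye for 2 h at 37 C; compounds pre-incubated 5 min at room temperature before TRH challenge at 1 nM final. Intracellular calcium fluorescence read kinetically for 3 min; 15 concentrations in triplicate.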
Sequence of Thyrotropin-releasing hormone receptor (Homo sapiens) (P34981 whole entry, looked up): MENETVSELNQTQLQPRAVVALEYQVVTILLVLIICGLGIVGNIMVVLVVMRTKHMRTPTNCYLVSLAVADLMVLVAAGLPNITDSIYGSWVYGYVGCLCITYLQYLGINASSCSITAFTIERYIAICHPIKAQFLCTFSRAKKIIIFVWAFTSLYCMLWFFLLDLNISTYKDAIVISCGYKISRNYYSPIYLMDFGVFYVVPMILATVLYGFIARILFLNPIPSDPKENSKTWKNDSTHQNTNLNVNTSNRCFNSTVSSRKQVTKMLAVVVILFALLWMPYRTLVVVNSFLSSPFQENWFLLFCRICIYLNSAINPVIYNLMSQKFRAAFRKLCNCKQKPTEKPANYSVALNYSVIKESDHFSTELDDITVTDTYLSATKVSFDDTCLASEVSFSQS

Assay [13] has the same target. The assay is described as follows: qHTS assay to identify small molecule agonists of the thyrotropin-releasing hormone receptor (TRHR) signaling pathway (AID 1346891; calls by dose curve; also: series mostly up to about 58 µM; % is scaled to controls: 0 for no effect and ±100 for the full control effect). A digest of the protocol: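 Screening of agonists relied on calcium signalling in HEK293 cells expressing human TRHR: dye loading 2 h at 37 °C preceded compound addition and a 3-min fluorescence time course.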

Assay [14] is described as follows: Caspase-3/7 induction in HepG2 cells by small molecules, qHTS cell viability counter screen (AID 1346981). Also: series mostly up to about 92 µM; % is scaled to controls: 0 for no effect and ±100 for the full control effect; nearly all actives have a fitted effect of over 30% in size. A digest of the protocol: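 Wild-type HepG2 cells, 2,000/well, settled 5 hr at 37 C, 5% CO2 before compound addition. Viability read by CellTiter-Fluor fluorescence, reagent added after 16 hr compound exposure, then 1 hr at 37C, in the same wells as the caspase read.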

The target in assay [15] is Nuclear receptor subfamily 1 group I member 2 (Homo sapiens) (UniProt O75469). As to the kind of experiment: Human pregnane X receptor (PXR) small molecule agonists, qHTS assay (AID 1346982). Also: nearly all actives have a fitted effect of over 35% in size. Also: potency is read from the fitted curve at half-maximal effect. A digest of the protocol:
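PXR-Luc HepG2 reporter cells (CYP3A4-driven luciferase) in 5% charcoal-stripped FBS medium, plated 5 h before compound addition, then treated 24 h at 37C. Luciferase read by ONE-Glo luminescence after 30 min at room temperature.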

Assay [16] has as its target Cytochrome P450 2D6 (Homo sapiens) (UniProt P10635). As to the kind of experiment: Cytochrome P450 Family 2 Subfamily D Member 6 (CYP2D6) small molecule antagonists: luciferase reporter qHTS assay (AID 1671196). Also: nearly all actives have a fitted effect of over 50% in size. Also: potency is read from the fitted curve at half-maximal effect. In a few lines: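 Cell-free P450-Glo system: CYP2D6 with proluciferin substrate was pre-incubated with compound for 10 min, then reacted with NADPH regeneration for 1 h at room temperature. Luciferin product was detected after 20 min, and data were reported as relative luminescence units.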
Background: In a reporter assay the amount or activity of a reporter protein is the signal.

The nature of assay [17]: qHTS assay to identify small molecule antagonists of the progesterone receptor (PR) signaling pathway - cell viability counter screen (AID 1346798). Also: nearly all actives have a fitted effect of over 50% in size. Also: potency is read from the fitted curve at half-maximal effect. A digest of the protocol: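 Following a 4 hr attachment, PR-UAS-bla HEK293T cells in charcoal-stripped FBS medium were exposed to compounds with R5020 for 16 hr; CellTiter-Glo was added and luminescence read after 30 min at room temperature.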

Assay [18] addresses Nuclear receptor subfamily 1 group I member 2 (Homo sapiens) (UniProt O75469). The assay is described as follows: CYP3A4 induction through human pregnane X receptor (PXR) by small molecules, qHTS assay (AID 1346984). Also: % is scaled to controls: 0 for no effect and ±100 for the full control effect; nearly all actives have a fitted effect of over 40% in size. A digest of the protocol: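 DPX-2 HepG2 cells carrying a PXR response element and CYP3A4-promoter luciferase construct, treated with compounds 24 hr at 37C. Then P450-Glo CYP3A4 Luciferin-IPA substrate (3uM final) for 3 hr at 37C, One-Glo added, luminescence read.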

Sequence of Progesterone receptor (Homo sapiens) (P06401 whole entry, looked up): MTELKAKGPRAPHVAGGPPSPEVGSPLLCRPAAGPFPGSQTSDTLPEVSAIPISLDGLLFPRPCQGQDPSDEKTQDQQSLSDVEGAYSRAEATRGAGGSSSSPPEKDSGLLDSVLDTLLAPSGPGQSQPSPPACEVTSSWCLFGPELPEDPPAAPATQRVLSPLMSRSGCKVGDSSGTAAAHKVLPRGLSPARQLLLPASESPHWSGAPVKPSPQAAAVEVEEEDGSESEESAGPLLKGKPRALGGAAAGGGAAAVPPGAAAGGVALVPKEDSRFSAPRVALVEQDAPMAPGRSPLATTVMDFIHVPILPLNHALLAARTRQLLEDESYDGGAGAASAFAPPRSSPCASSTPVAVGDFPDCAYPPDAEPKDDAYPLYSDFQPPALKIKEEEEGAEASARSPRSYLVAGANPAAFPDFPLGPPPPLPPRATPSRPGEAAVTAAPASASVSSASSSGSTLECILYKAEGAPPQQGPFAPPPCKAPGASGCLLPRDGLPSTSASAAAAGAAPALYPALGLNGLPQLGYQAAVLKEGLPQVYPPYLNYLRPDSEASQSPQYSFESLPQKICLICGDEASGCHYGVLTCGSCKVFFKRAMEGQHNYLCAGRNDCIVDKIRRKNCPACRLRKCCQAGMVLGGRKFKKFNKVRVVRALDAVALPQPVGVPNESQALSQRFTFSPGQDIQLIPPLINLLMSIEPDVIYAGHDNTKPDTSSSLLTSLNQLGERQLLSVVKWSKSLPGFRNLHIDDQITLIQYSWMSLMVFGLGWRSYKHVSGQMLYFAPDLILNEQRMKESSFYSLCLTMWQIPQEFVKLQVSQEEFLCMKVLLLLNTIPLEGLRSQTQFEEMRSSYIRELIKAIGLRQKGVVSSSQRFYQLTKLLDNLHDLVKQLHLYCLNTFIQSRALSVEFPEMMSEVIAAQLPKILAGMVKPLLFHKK
Sequence of Nuclear receptor subfamily 1 group I member 2 (Homo sapiens) (O75469 whole entry, looked up): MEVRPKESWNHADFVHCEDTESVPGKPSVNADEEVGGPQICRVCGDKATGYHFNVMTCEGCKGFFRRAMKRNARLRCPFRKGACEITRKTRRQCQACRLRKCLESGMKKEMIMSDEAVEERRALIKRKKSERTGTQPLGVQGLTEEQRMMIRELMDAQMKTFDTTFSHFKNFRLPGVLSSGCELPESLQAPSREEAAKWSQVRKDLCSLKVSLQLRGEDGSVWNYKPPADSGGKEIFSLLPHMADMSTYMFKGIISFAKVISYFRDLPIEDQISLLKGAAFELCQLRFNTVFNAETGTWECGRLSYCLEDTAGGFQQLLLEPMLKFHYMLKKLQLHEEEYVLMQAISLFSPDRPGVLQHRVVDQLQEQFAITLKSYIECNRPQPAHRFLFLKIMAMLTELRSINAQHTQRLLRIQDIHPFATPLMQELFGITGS
Sequence of Cytochrome P450 2D6 (Homo sapiens) (P10635 whole entry, looked up): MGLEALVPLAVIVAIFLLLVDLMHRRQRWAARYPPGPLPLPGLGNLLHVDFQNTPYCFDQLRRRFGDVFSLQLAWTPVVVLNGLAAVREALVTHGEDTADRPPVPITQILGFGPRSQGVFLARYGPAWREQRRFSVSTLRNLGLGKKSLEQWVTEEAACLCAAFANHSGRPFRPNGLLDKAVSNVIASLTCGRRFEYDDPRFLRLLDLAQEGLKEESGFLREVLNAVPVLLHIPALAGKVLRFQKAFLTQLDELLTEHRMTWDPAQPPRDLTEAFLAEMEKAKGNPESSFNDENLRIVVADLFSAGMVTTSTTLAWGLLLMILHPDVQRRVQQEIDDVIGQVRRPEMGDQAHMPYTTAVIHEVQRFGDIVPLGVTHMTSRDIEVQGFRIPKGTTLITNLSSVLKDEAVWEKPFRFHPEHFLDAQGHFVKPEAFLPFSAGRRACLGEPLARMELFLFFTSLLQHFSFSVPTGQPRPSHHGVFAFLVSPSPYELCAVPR
Sequence of Nuclear receptor subfamily 1 group I member 2 (Rattus norvegicus) (Q9R1A7 whole entry, looked up): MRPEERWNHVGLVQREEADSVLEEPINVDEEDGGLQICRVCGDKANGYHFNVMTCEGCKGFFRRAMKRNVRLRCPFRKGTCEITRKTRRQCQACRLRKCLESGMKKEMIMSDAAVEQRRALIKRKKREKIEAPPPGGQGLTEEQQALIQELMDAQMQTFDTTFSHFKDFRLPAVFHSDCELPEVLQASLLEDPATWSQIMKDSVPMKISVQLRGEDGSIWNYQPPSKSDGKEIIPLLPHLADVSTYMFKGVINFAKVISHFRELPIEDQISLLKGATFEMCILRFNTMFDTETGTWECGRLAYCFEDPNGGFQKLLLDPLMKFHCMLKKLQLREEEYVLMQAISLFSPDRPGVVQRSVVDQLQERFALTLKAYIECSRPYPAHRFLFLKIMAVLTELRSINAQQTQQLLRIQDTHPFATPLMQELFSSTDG

Turning to `CC(=O)c1ccc2c(c1)N(CCCN1CCC(CCO)CC1)c1ccccc1S2`, the Potency entry in assay [1], in assay [2], in assay [4], in [6], in assay [8] and in [10] was “inactive” in each case. The call in [3] was inactive. Besides, the Potency is 26.6 µM (active) in assay [5] and 29.8 µM (active) in assay [7]. For the same molecule, the max activation in assay [9] was -2.34%.

On to `O=C(c1ccc(F)cc1)C1CCN(CCn2c(=S)[nH]c3ccccc3c2=O)CC1`, for which the Potency result in assay [1], in [11], in assay [2], in [13] and in assay [14] was “inactive” in each case. Besides, the result in assay [3] and in [12] was inactive. In addition, the Potency in assay [15] is 10.6 µM (active); in assay [16] it was 4.36 µM (active). Moreover, the max activation in assay [9] is 1.09%.

Take `CCN(CC)CCOC(=O)C(c1ccccc1)C1CCCCC1` (configuration not stated): the Potency result in [1], in assay [17], in assay [2], in assay [4] and in assay [18] was “inactive” throughout. Also, the molecule was called inactive in assay [3]. Besides, the Potency in [15] is 13.3 µM (active); in assay [10], 25.1 µM (active); in assay [16] it was 1.1 µM (active). Further, the max activation in assay [9] is 1.58%.

On to `Cn1c(=O)cc(Oc2ccc(F)cc2F)c2cnc(NCC(C)(C)O)nc21`, for which the Potency entry in assay [2], in assay [4], in assay [5], in assay [6], in assay [8] and in assay [14] was “inactive” each time.

With `Clc1ccc2c(c1)CCc1cccnc1C2=C1CCNCC1`, the Potency in assay [17] is 21.1 µM (active); in assay [5] it was 29.8 µM (active); in assay [10] it was 14.1 µM (active). For the same molecule, the Potency result in assay [2], in assay [4] and in [15] was “inactive” in each case. Also, in assay [3], the call was inactive. In assay [9], the max activation was -7.49%.

As for `CCCCNc1ccc(C(=O)OCCOCCOCCOCCOCCOCCOCCOCCOCCOC)cc1`, the Potency entry in assay [1], in assay [2], in assay [4], in assay [13], in [5] and in assay [14] was “inactive” each time. The Potency entry in [15], in assay [18], in assay [10] and in [16] was “inactive” in each case. The molecule was called inactive in assay [3] and in assay [12]. Moreover, the max activation in assay [9] was -3.41%.
